The target of test [1] is 6-phosphogluconate dehydrogenase, decarboxylating (Homo sapiens) (UniProt P52209). Put plainly: 6PGD enzyme inhibitors, primary screen, biochemical, human, recombinant enzyme, NADPH absorbance (AID 1159550;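 active = at least 20% inhibition of 6-phosphogluconate dehydrogenase activity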). The conditions noted are these: recombinant 6PGD, NADPH absorbance 341 nm; at 10 µM; stronger effect = higher value.
Test [2] can be described thus: differential killing of epithelial or mesenchymal cells, primary screen, imaging, PC-3E GFP, TEM4-18 mCherry, co-culture (AID 1345086;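 active = compounds killing one labelled cell type while sparing the other, by normalised counts and ratio limits, not self-fluorescent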;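 as to all read-outs here: cells exposed to compound for 72 h before imaging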;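 as to red/green cell ratio (normalised): normalised mesenchymal count divided by normalised epithelial count so high means epithelial killing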). The note with it: imaging cell counts, at 1 µM; for red/green cell ratio (normalised): actives lie on both sides.
Test [3] relates to Aerobactin synthetase IucA (Klebsiella pneumoniae hvKP1). Put plainly: Biochemical IucA enzyme inhibition primary screen of the Spectrum library (AID 1346200).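 Also: 100% = wells without compound and 0% = wells lacking enzyme.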 The conditions noted are these: malachite green pyrophosphate, A620, at 8 µM, stronger effect = lower value.
Test [4] in a line: polyglutamine-triggered caspase-3 activation inhibitors, cell-based (AID 1583). The note with it: polyglutamine-induced caspase-3 activation, cell assay; stronger effect = higher value;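 tested at 10 µM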.
The nature of test [5]: suppressors of polyQ aggregation in yeast, 75Q-TubU reporter (AID 1593). The note with it: Yeast 75Q polyglutamine aggregation reporter.
Test [6] can be described thus: rescue of polyQ-huntingtin neuronal dysfunction in worms, whole organism, C. elegans mechanosensory neurons, N-terminal huntingtin (AID 1599). The note with it: touch response, stronger effect = higher value.
The nature of test [7]: inhibitors of mitochondrial cytochrome c release, biochemical, purified mitochondria (AID 1603).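 Also: mouse liver mitochondria challenged with calcium chloride; signal normalized to the plate average as 100%.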 The conditions noted are these: stronger effect = lower value.
Test [8] is described as follows: inhibitors of polyQ protein aggregation (AID 1604). The conditions noted are these: polyglutamine-induced protein aggregation inhibition assay; stronger effect = higher value; tested at 2.5 µM.
A short description of test [9]: enhancers of glutamate uptake in motor neurons, MN-1 cell line (AID 1612).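 Also: tested at 1 µM final; 0% = mean of DMSO vehicle wells on each plate; positive means more glutamate uptake than control and negative means less.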 The note with it: MN-1 motor neuron cells, stronger effect = higher value.
Test [10] in a line: suppressors of polyglutamine aggregation in yeast, 75Q-TubH (AID 1616). The note with it: S. cerevisiae 75Q-TubH polyglutamine aggregation suppression; stronger effect = higher value.
Test [11] is described as follows: liver-stage malaria parasite growth inhibition, primary screen, cell-based, HepG2, luciferase luminescence, HepG2 viability (AID 624349; in the data active = parasite load remaining mostly below about 12%, no sharp cut-off; inactive = mostly above about 10%;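 also: 100% = mean of DMSO negative control wells on the same plate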). The conditions noted are these: P. berghei liver stage in HepG2, luciferase luminescence, concentration not given here; parasite load remaining: stronger effect = lower value; viability: measured here: HepG2 viability without parasites.
A short description of test [12]: sensitizers of A549 cells to miR-34 induction, primary screen, imaging, A549 dox-inducible miR-34, nuclei and caspase counts (AID 1347080;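 active = compounds whose cell count with miR-34 switched on is under 0.7 times the count with it off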). The note with it: A549 miR-34 inducible, Hoechst nuclei count, 48 h.
Test [13] is described as follows: survival rescue of mitochondrial mutant cells in low glucose, primary screen, MELAS cybrids, Rieske KO mouse fibroblasts, CellTiter-Glo (AID 1508586;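 active = mean z-score across replicates of 1.96 or higher in either the MELAS or the Rieske mutant cell line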;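 also: z relative to plate mean and SD of compound and empty wells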). For orientation: In ATP-based viability assays light output follows the ATP content of the culture.
Test [14] concerns the target NAD(+) hydrolase SARM1 (Homo sapiens) (UniProt Q6SZW1). Put plainly: SARM1 TIR NADase inhibitors, cell lysate, NAD-Glo luminescence (AID 1508614;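 active = compound whose remaining NAD level is above about 45 nM, limit read from the data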;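 also: higher remaining NAD means stronger inhibition of SARM1 NADase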). The note with it: SAM-TIR HEK293T lysate NADase, at 1 µM, stronger effect = higher value.
The target of test [15] is Mitogen-activated protein kinase 7 (Homo sapiens) (UniProt Q13164). Put plainly: ERK5 transactivation activators in reporter cells, primary screen, cell-based, HTS (AID 1508626;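 active = luciferase signal above three times the same-plate solvent-only control wells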;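 also: luciferase driven by Gal4-ERK5 fusion binding five Gal4 sites before minimal TATA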). The conditions noted are these: HeLa Gal4-ERK5 transactivation, 18 h, at 5 µM, stronger effect = higher value.
Chain of Mitogen-activated protein kinase 7 (Homo sapiens) (Q13164 whole entry, looked up, the tested form may be a part): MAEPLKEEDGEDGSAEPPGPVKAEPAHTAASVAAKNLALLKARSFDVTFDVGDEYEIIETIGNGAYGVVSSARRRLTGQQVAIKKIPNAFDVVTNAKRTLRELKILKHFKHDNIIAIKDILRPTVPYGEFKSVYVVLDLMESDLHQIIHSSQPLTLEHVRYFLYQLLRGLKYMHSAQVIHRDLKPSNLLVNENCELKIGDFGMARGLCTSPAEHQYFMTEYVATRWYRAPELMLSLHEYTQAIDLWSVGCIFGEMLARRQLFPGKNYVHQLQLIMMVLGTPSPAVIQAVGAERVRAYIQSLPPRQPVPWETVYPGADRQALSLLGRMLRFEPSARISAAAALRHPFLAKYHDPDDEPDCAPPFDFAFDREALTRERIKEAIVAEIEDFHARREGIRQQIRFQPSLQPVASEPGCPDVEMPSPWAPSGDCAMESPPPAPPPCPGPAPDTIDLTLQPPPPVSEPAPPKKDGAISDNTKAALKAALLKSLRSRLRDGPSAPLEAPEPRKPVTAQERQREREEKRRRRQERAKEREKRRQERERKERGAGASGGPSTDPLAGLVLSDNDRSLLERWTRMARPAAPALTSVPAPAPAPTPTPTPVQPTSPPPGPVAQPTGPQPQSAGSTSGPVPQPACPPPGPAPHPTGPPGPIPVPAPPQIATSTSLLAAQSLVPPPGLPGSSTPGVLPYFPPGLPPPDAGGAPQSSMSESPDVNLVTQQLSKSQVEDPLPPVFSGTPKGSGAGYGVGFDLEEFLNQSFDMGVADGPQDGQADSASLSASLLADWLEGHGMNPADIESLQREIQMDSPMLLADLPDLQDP
Test [16] is described as follows: reducers of polyQ inclusions in PC12 cells, cell-based, NGF-treated PC12, GFPQ80 (AID 1614).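 Also: lower means fewer inclusions and 0 means no inclusions at all.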 The note with it: PC12 NGF-treated GFP-polyQ80 inclusion reduction.
Test [17] in a line: hESC survival regulators, cell-based (AID 493140).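 Also: cells exposed to compounds for four days before counting.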 The note with it: human embryonic stem cell survival screen; stronger effect = higher value.
A short description of test [18]: circadian clock period modulators, cell-based, LOPAC library, luminescence reporter (AID 2774).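 Also: values are relative to mean of DMSO wells on each plate.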 The conditions noted are these: circadian reporter cells, at 7 µM, actives lie on both sides.
The nature of test [19]: viability rescue of complex I mutant cybrids, primary screen, cell-based, galactose medium, ATP luminescence (AID 1645843;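 active = z-score of at least 1.8 in each of two replicates, scored against plate mean and spread of sample wells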;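 also: positive z means more ATP and so rescue of galactose-driven cybrid death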). The conditions noted are these: complex I mutant cybrid cells, 72 h, stronger effect = higher value.
[20] abbreviates: measured here: epithelial PC-3E GFP cell survival.
[21] abbreviates: measured here: mesenchymal TEM4-18 mCherry cell survival.
The mark [22] stands for this setting: measured here: relative caspase fold change +Dox/-Dox.
The mark [23] stands for this setting: measured here: total cells with miR-34 induction, stronger effect = lower value.
The mark [24] stands for this setting: measured here: total cells without miR-34 induction.
Where [25] appears, read: MELAS cybrid survival, CellTiter-Glo 48 h, stronger effect = higher value.
Where [26] appears, read: Rieske KO mouse fibroblast survival, CellTiter-Glo 72 h.

Each structure is given as a SMILES string. Values joined by “and” are separate entries in the source; they are usually repeats but may differ in a detail not shown here. Equal entries are not always repeated. For some assays here: Measured potencies and affinities stand elsewhere. Active and inactive are the calls of the source. Unless noted, no rule for the calls is given here.

Chain of 6-phosphogluconate dehydrogenase, decarboxylating (Homo sapiens) (P52209 whole entry, looked up): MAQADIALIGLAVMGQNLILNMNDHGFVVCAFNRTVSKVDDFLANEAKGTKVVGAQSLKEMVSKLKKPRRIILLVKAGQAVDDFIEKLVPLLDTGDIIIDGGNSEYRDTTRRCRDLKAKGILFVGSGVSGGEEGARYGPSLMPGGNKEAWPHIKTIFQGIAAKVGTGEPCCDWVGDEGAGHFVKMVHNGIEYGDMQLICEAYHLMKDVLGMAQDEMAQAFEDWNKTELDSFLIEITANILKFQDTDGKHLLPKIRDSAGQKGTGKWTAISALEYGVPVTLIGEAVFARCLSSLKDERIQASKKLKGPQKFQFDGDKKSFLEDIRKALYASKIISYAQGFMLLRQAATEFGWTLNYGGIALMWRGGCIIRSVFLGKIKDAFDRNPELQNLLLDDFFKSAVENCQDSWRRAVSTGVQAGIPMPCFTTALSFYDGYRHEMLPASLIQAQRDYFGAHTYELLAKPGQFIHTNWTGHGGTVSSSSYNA
Chain of NAD(+) hydrolase SARM1 (Homo sapiens) (Q6SZW1 whole entry, looked up, the tested form may be a part): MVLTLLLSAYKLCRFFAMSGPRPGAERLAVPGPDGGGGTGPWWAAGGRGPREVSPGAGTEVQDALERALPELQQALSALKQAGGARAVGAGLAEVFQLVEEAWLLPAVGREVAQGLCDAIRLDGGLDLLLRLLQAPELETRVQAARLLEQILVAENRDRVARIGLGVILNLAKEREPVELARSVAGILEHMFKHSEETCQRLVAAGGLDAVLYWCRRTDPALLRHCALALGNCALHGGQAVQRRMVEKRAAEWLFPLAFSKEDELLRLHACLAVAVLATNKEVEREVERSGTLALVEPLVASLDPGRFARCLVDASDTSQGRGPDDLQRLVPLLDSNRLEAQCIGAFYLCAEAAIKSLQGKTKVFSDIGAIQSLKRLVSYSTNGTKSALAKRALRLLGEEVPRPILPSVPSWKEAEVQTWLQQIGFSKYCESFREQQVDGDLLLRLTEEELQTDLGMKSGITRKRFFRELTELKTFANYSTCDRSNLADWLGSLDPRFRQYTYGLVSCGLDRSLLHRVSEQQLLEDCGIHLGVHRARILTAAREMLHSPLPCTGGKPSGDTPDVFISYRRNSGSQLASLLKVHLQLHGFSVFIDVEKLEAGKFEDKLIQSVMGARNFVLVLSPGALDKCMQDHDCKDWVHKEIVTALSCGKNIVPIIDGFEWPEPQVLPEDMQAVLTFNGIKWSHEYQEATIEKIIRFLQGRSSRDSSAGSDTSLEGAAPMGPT

A word on the inhibition: it is the change of the read-out against control, counted positive when it falls. For the compound `O=C(O)CCC1NCC2CC1CN1CCCCC21` (stereo not drawn), the inhibition in test [1] is 1.87% (inactive). The red/green cell ratio (normalised) in test [2] (counts scaled to control wells, 1 = unselective) was 1.12 (inactive). The normalised cell number was found to be 0.9 in [2] (setting [20]) and 1.01 in test [2] (setting [21]). In addition, in test [3], the activity remaining is 120% (inactive).
What is called viability is a per cent measure of how many cells are alive, often set against a control. `CCCCCCCCCCCCCCCC[n+]1ccccc1`: the inhibition in [4] is 55.6%; in test [1], 10.7% (inactive). In addition, the score in test [5] was -0.08. For the same compound, the rescue above control in test [6] came to 0. In [7], the cytochrome c release ratio worked out at 3.74. For the same compound, in test [8], the inhibition of aggregation was 52.2%. In [9], the glutamate uptake change is -18.1%. Besides, the aggregation suppression score in test [10] was -0.00459. Moreover, in [11], the parasite load remaining is -0.13% (inactive) and -0.08% (inactive). Besides, in test [11], the viability is 14.3% and 4.9%. In test [2], the red/green cell ratio (normalised) was 0.76 (inactive). In addition, the normalised cell number in test [2] (setting [20]) is 0.52; in test [2] (setting [21]) it was 0.4. Further, in test [3], the activity remaining was 111% (inactive). Also, the fold change was 0.867 (inactive) and 0.767 (inactive) in [12] (stronger effect = lower value); 1.06 and 4.42 in test [12] (setting [22]). The cell count in test [12] (setting [23]) was 1850 and 1610; in test [12] (setting [24]), 2130 and 2090. The z-score in test [13] (setting [25]) was -0.367 (inactive); in test [13] (setting [26]) it was -0.303. Besides, the remaining NAD in test [14] was 10 nM (inactive). In addition, in test [15], the luciferase signal was 96 AU (inactive).
Take `CN(C)[C@@H]1C(=O)C(C(N)=O)=C(O)[C@@]2(O)C(=O)C3=C(O)c4c(O)ccc(Cl)c4[C@@](C)(O)[C@H]3C[C@@H]12`: the inhibition is 15.6% in [4] and -12.1% (inactive) in test [1]. This compound also showed a score in test [5] of 0.9. The compound further came in with a rescue above control in [6] of 0. Also, the cytochrome c release ratio in test [7] came out at 0.82. The compound further yielded an inhibition of aggregation in test [8] of 9.52%. Further, the glutamate uptake change in [9] is 10.1%. In test [16], this compound registered an inclusion score of 0. In test [10], the aggregation suppression score was determined as 0.363. Moreover, the survival in [17] was 14.3 (inactive). In addition, in [11], the parasite load remaining was 104% (inactive) and 84.9% (inactive) and 79.4% (inactive). Also, the viability in [11] is 73.9% and 86% and 80%. In addition, in test [2], the red/green cell ratio (normalised) is 0.9 (inactive) and 1.54 (inactive). The normalised cell number in test [2] (setting [20]) is 1.16 and 0.93; in test [2] (setting [21]), 1.04 and 1.43. Also, the activity remaining in test [3] was 117% (inactive). Moreover, the fold change in [12] (stronger effect = lower value, cell number ratio, induced over uninduced) was 0.926 (inactive); in test [12] (setting [22]), 2.73. In addition, the cell count in test [12] (setting [23]) came out at 9350; in test [12] (setting [24]), 10100. Moreover, the z-score in [13] (setting [25]) is -3.64 (inactive); in test [13] (setting [26]) it was -1.98. Besides, in test [14], the remaining NAD was 10 nM (inactive). Moreover, the luciferase signal in test [15] is 60 AU (inactive).
On to `CC1=C(O)C(=O)C=C2C1=CC=C1[C@@]2(C)CC[C@@]2(C)[C@@H]3C[C@](C)(C(=O)O)CC[C@]3(C)CC[C@]12C`, for which the inhibition in test [1] is -29.5% (inactive). For the same compound, the red/green cell ratio (normalised) in [2] was 0.62 (inactive). Moreover, the normalised cell number in [2] (setting [20]) was determined as 0.09; in [2] (setting [21]) it was 0.05. In addition, the activity remaining in test [3] is 122% (inactive). Besides, the fold change in [12] (stronger effect = lower value) is 0.911 (inactive); in test [12] (setting [22]), 1.02. The results for the cell count in test [12] (setting [23]) and in [12] (setting [24]) were 948 and 1040, respectively. The luciferase signal in [15] was 360 AU (inactive).
`NCCc1c[nH]c2ccccc12`: the inhibition in test [4] is 21.6%; in test [1], -12.7% (inactive). Moreover, the score in test [5] worked out at 1.14. In [6], this compound had a rescue above control of -4.06. In addition, the cytochrome c release ratio in test [7] is 0.68. Also, the inhibition of aggregation in test [8] is 21.6%. The glutamate uptake change in test [9] is 6.97%. Besides, the inclusion score in test [16] worked out at 2. This compound registered an aggregation suppression score in test [10] of 1.32. For the same compound, in [18], the period change is 0.085 h (inactive). The parasite load remaining in test [11] was 148% (inactive). Moreover, in [11], the viability worked out at 88.3%. Moreover, the red/green cell ratio (normalised) in test [2] is 1.06 (inactive). Further, the normalised cell number was determined as 0.86 in test [2] (setting [20]) and 0.92 in test [2] (setting [21]). The activity remaining in test [3] was 113% (inactive). In addition, the figures for the fold change in [12] (stronger effect = lower value) and in test [12] (setting [22]) were 1.02 (inactive) and 1.42, respectively. Moreover, the figures for the cell count in test [12] (setting [23]) and in test [12] (setting [24]) were 9290 and 9110, respectively. For the same compound, in test [15], the luciferase signal is 44 AU (inactive). For the same compound, the z-score in test [19] was 0.19 (inactive).

(Values after PubChem BioAssay.)
